Measurements: PubChem BioAssay (EPA / NIEHS)
Results filed as inconclusive are left out. The source made the active and inactive calls. Rule for the calls, unless noted: active = hit-call score of the fitted dose curve at least 0.9, where 1 is the maximum; inactive = score below 0.9.

What was measured:
[1] = CCTE_Mundy_HCI_Cortical_Synap_Neur_Matur_SynapseCount: CCTE's Synaptogenesis and Neurite Maturation Assay in rat cortical cells for Synapse Count, Mundy Lab (AID 2284218)
How it was run: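 Read-out: synapse number per neuron, automated high-content imaging of fixed cells immunostained for MAP2 and synaptophysin plus Hoechst nuclei. Rat primary cortical cultures, AraC at DIV 5, chemical dosing DIV 7–12. Positive-direction fit relative to DMSO.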

[2] = CCTE_Mundy_HCI_Cortical_Synap_Neur_Matur_NeuriteCount: CCTE's Synaptogenesis and Neurite Maturation Assay in rat cortical cells for Neurite Count, Mundy Lab (AID 2284222);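 note: exposure from day 7 to day 12 in vitro with readout at day 12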
How it was run: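 Primary rat cortical cells were plated, treated with AraC at DIV 5, then exposed to chemicals from DIV 7 through DIV 12. After fixation and immunostaining for MAP2 and synaptophysin, imaging quantified neurites, with DMSO as the negative control.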

[3] = CCTE_Mundy_HCI_Cortical_Synap_Neur_Matur_CellBodySpotCount: CCTE's Synaptogenesis and Neurite Maturation Assay in rat cortical cells for Cell Body Spot Count, Mundy Lab (AID 2284223)
How it was run: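 Chemicals were applied to AraC-treated rat primary cortical cells at DIV 7 and measured at DIV 12. Fixed cells were labelled for MAP2, synaptophysin and nuclei, and high-content imaging gave cell body synaptophysin spot counts per neuron relative to DMSO.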

[4] = CCTE_Mundy_HCI_Cortical_NOG_NeuronCount: CCTE's Neurite Outgrowth Assay in rat cortical cells for Neuron Count, Mundy Lab (AID 2284236; active = hit-call score of the fitted dose curve at least 0.9, where 1 is the maximum;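 note: neurons counted by imaging betaIII-tubulin and Hoechst stained cortical cells; cells exposed to compound for about 48 hours before fixation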)
How it was run: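 Read-out: neuron number by high-content imaging of betaIII-tubulin (Alexa Fluor-488) and Hoechst-labelled rat primary cortical cells.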

[5] = CCTE_Mundy_HCI_Cortical_NOG_BPCount: CCTE's Neurite Outgrowth Assay in rat cortical cells for Branch Point Count, Mundy Lab (AID 2284237)
How it was run: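 Measured 50.33 h after dosing, this morphology endpoint uses rat primary cortical cultures labelled for betaIII-tubulin. Branch points are quantified by high-content imaging, with DMSO as negative control and baseline.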

[6] = CCTE_Mundy_HCI_hNP1_Casp3_7: CCTE's Caspase-Glo 3/7 Assay in human neuroprogenitor cells for Apoptosis, Mundy Lab (AID 2284240)
How it was run: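 Luminescent caspase-3/7 readout, 26.5 h post-dose, in human neural progenitor cells from WA09 embryonic stem cells. Cells grew 40–44 h at 37 °C, 5% CO2 before chemical addition. Activity analysed as signal increase over DMSO baseline.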

[7] = CCTE_Mundy_HCI_hNP1_CellTiter: CCTE's Cell Titer-Glo 2 Assay in human neuroprogenitor cells for Viability, Mundy Lab (AID 2284241; active = hit-call score of the fitted dose curve at least 0.9, where 1 is the maximum)
How it was run: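 Viability read as luminescent ATP content (CellTiter-Glo, 30 min room temperature) twenty-four hours after dosing, relative to DMSO. Cells: WA09-derived hNP1 neuroprogenitors on poly-L-ornithine/laminin, plated 40 to 44 hours before chemical.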

[8] = CCTE_Mundy_HCI_Cortical_Synap_Neur_Matur_NeuronCount: CCTE's Synaptogenesis and Neurite Maturation Assay in rat cortical cells for Neuron Count, Mundy Lab (AID 2284242; active = hit-call score of the fitted dose curve at least 0.9, where 1 is the maximum)
How it was run: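 Rat cortical cultures; AraC DIV 5; chemical dosing + media change DIV 7 to DIV 12 (288.33 h readout). Fix, Hoechst, anti-MAP2/anti-synaptophysin immunostain; HCI neuron count vs DMSO baseline.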

[9] = IUF_NPC2c_oligodendrocyte_migration_120hr: Leibniz Research Institute for Environmental Medicine (IUF) 120-hour Neural Progenitor Cell Migration Assay for Oligodendrocyte Migration (NPC2c) (AID 2284297);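 note: O4-positive oligodendrocyte migration distance divided by radial glia migration distance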
How it was run: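 Using fetal brain neural progenitor spheres differentiating in N2 medium at 37C, compounds were present for 120 h. Oligodendrocyte migration distance, normalized to radial glia migration, was measured from imaged O4 staining.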

[10] = IUF_NPC2a_radial_glia_migration_120hr: Leibniz Research Institute for Environmental Medicine (IUF) 120-hour Neural Progenitor Cell Migration Assay for Radial Glia Migration (NPC2a) (AID 2284298)
How it was run: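 Exposure of 0.3 mm primary hNPC spheres runs day 0 to 120 h with a half-volume medium change at day 3. Fixed cells get Hoechst staining; high-content analysis of nuclear positions yields radial glia migration distance per well, compared against DMSO controls.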

[11] = IUF_NPC2a_radial_glia_migration_72hr: Leibniz Research Institute for Environmental Medicine (IUF) 72-hour Neural Progenitor Cell Migration Assay for Radial Glia Migration (NPC2a) (AID 2284299)
How it was run: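 Readout: mean of four manual brightfield measurements of radial glia migration distance (um) at 72 h. hNPC spheres (0.3 mm) exposed to 7 compound concentrations plus solvent control on PDL/laminin, 37C, 5% CO2; activity fitted relative to DMSO.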

[12] = IUF_NPC2b_neuronal_migration_120hr: Leibniz Research Institute for Environmental Medicine (IUF) 120-hour Neural Progenitor Cell Migration Assay for Neuron Migration (NPC2b) (AID 2284300)
How it was run: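 Fetal human NPC spheres migrate on PDL/laminin during 120 h compound treatment; neuronal migration distance, glia-normalized, scored versus DMSO control.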

[13] = IUF_NPC3_neuronal_differentiation_120hr: Leibniz Research Institute for Environmental Medicine (IUF) 120-hour Neuronal Differentiation Assay (NPC3) (AID 2284301)
How it was run: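 hNPC spheres, PDL/laminin, DMEM/F12 3:1 + 1% N2, 37C, 5% CO2; 7 concentrations + solvent control, 5 d exposure, half-change day 3. Fix 120 h; TUBB3/Hoechst ICC, CNN neuron calling; % neurons vs nuclei, DMSO-normalized.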

[14] = IUF_NPC4_neurite_length_120hr: Leibniz Research Institute for Environmental Medicine (IUF) 120-hour Neuronal Morphology Assay for Neurite Length (NPC4) (AID 2284302)
How it was run: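 hNPC spheres (0.3 mm, fetal brain GW 16-19) on PDL/laminin, DMEM:F12 3:1 + 1% N2, 37C 5% CO2; 7 concs + solvent control, day 0-5, half medium change d3; fix 120 h, TUBB3 ICC, mean neurite length um vs DMSO.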

[15] = IUF_NPC4_neurite_area_120hr: Leibniz Research Institute for Environmental Medicine (IUF) 120-hour Neuronal Morphology Assay for Neurite Area (NPC4) (AID 2284305; active = hit-call score of the fitted dose curve at least 0.9, where 1 is the maximum)
How it was run: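 hNPC spheres on PDL/laminin, N2 medium, 37C/5% CO2; dosed day 0, half-medium refresh day 3; fixed 120 h; TUBB3/Hoechst ICC, high-content imaging; neurite area = mean pixels per neuron (nuclei excluded); DMSO baseline, max 0.1%.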

[16] = IUF_NPC2-5_cytotoxicity_72hr: Cytotoxicity Assessment at 72 hours in the Leibniz Research Institute for Environmental Medicine (IUF) Neural Progenitor Cell Migration and Differentiation Assay for Cytotoxicity (NPC2-5) (AID 2284306; active = hit-call score of the fitted dose curve at least 0.9, where 1 is the maximum;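 note: LDH release into supernatant measured by resorufin fluorescence marking membrane damage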)
How it was run: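 hNPC spheres (0.3 mm), PDL/laminin, DMEM/F12 3:1 + 1% N2; cpd from d0, 7 concs + SC, DMSO max 0.1%; half-medium refresh d3. Readout: supernatant LDH via resorufin fluorescence (RFU), 72 h; gain-of-signal fit.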

[17] = IUF_NPC2-5_cytotoxicity_120hr: Cytotoxicity Assessment at 120 hours in the Leibniz Research Institute for Environmental Medicine (IUF) Neural Progenitor Cell Migration and Differentiation Assay (NPC2-5) (AID 2284307; active = hit-call score of the fitted dose curve at least 0.9, where 1 is the maximum)
How it was run: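 Membrane-integrity loss is quantified by LDH in supernatant after five days of exposure of migrating, differentiating human fetal NPC spheres; seven serially diluted concentrations are tested with DMSO kept at or below 0.1%.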

[18] = IUF_NPC2-5_cell_number_120hr: Cell Number Assessment at 120 hours in the Leibniz Research Institute for Environmental Medicine (IUF) Neural Progenitor Cell Migration and Differentiation Assay (NPC2-5) (AID 2284308);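 note: count of Hoechst-stained nuclei in migration zone around plated human neural progenitor spheres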
How it was run: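 Seven-point serial dilutions plus solvent control were applied to plated 0.3 mm hNPC spheres at differentiation start, with medium half-replaced at day 3. Nuclei positive for Hoechst in the migration zone were enumerated at 120 h.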

[19] = IUF_NPC2-5_viability_120hr: Viability Assessment at 120 hours in the Leibniz Research Institute for Environmental Medicine (IUF) Neural Progenitor Cell Migration and Differentiation Assay (NPC2-5) (AID 2284312)
How it was run: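 Human fetal neural progenitor spheres (0.3 mm) plated on poly-D-lysine/laminin in N2 differentiation medium, exposed 120 h with half-medium refresh at day 3. Viability by alamar blue resazurin fluorescence; 7 concentrations, DMSO max 0.1%.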

[20] = CCTE_Mundy_HCI_iCellGluta_NOG_NeuriteLength: CCTE's Neurite Outgrowth Assay in iCellGluta cells for Neurite Length, Mundy Lab (AID 2284318; active = hit-call score of the fitted dose curve at least 0.9, where 1 is the maximum)
How it was run: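 Automated high-content imaging of betaIII-tubulin (Alexa Fluor-488) and Hoechst-stained cells gave neurite length, normalized to the DMSO baseline.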

[21] = IUF_NPC1_cytotoxicity_72hr: Cytotoxicity Assessment at 72 hours in the Leibniz Research Institute for Environmental Medicine (IUF) Neural Progenitor Cell Proliferation Assay (NPC1) (AID 2284332; active = hit-call score of the fitted dose curve at least 0.9, where 1 is the maximum;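 note: rising LDH signal means more cytotoxicity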)
How it was run: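 LDH in supernatant, resazurin→resorufin fluorescence (RFU), 72 h exposure, no re-dosing. Cells: primary hNPC spheres, one per well, EGF+FGF medium, 37C/5% CO2, pH 7.2-7.6. Fit: positive direction vs baseline and dynamic range.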

[22] = CCTE_Mundy_HCI_iCellGluta_NOG_NeuronCount: CCTE's Neurite Outgrowth Assay in iCellGluta cells for Neuron Count, Mundy Lab (AID 2284340; active = hit-call score of the fitted dose curve at least 0.9, where 1 is the maximum;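 note: cells fixed about 48 h after compound addition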)
How it was run: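 Neuron count read by automated high-content imaging of Hoechst 33342 and betaIII-tubulin/Alexa Fluor-488 labelling in human iPSC glutamatergic neurons. Activity fitted relative to DMSO.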

[23] = CCTE_Mundy_HCI_iCellGluta_NOG_NeuriteCount: CCTE's Neurite Outgrowth Assay in iCellGluta cells for Neurite Count, Mundy Lab (AID 2284342; active = hit-call score of the fitted dose curve at least 0.9, where 1 is the maximum;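 note: chemical exposure about 48 hours starting 2 hours after plating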)

Measured: outcome

Cc1[nH]n(C)c(=O)c1C(=O)c1ccc(C(F)(F)F)cc1S(C)(=O)=O
inactive: all assays above
